# Results filed as inconclusive are left out. Activity calls are given as the source filed them. The call rests on the fitted dose curve; in most records, active means well fitted cell-killing curve with a large enough effect; inconclusive means small, poorly fitted or top-dose-only effect; inactive means no such curve, though single readings can be large or run the other way.
# Test: qHTS of pediatric cancer cell lines to identify multiple opportunities for drug repurposing: Primary screen for Rh30 cells (AID 1347107); further: nearly all actives have a fitted effect of over 75% in size
# Details: Rh30 rhabdomyosarcoma viability, CellTiter-Glo luminescence, 48 h; series mostly up to 46 µM; activity change, negative = cytotoxic: at the top concentration
# In short: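 Cells (500-1,000/well) in growth media were settled 5 h at 37 degrees C, then given compounds for 48 h. Viability was read as CellTiter-Glo luminescence. Primary runs used MIPE at 11 points (0.78 nM-46 µM) and NPC at 8 points (0.59 nM-46 µM); follow-ups used 11 points.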
# On the % scale 0 is the no-effect control and ±100 the full control effect.
row,Compound,"activity change, negative = cytotoxic"
1,CCN(CC)CCOC(=O)C1(C2CCCCC2)CCCCC1,16.6% (inactive)
2,NC1[C@H]2CN(c3nc4c(cc3F)c(=O)c(C(=O)O)cn4-c3ccc(F)cc3F)C[C@@H]12 (stereo partly drawn),1.34% (inactive)
3,CC(C)(C)C(=O)NCCCC(=O)O,19.7% (inactive)
4,NC(N)=NCCC[C@H](N)C(=O)O,18% [at 4.84 µM] (inactive)
5,Nc1ccc(S(=O)(=O)Nc2nccs2)cc1,24.8% (inactive)
6,COc1ccc2cc1Oc1ccc(cc1)C[C@H]1c3c(cc4c(c3Oc3cc5c(cc3OC)CCN(C)[C@@H]5C2)OCO4)CCN1C,4.03% (inactive)
7,CN(C)CCCN1c2ccccc2Sc2ccc(Cl)cc21,-2.99% (inactive)
8,CC(C)(C(=O)O)c1ccc(C(O)CCCN2CCC(C(O)(c3ccccc3)c3ccccc3)CC2)cc1 (stereo not drawn),14.8% (inactive)
9,NS(=O)(=O)c1cc2c(cc1Cl)NC(CSCc1ccccc1)=NS2(=O)=O,9.98% (inactive)
10,Cc1c(O)cccc1C(=O)N[C@@H](CSc1ccccc1)[C@H](O)CN1C[C@H]2CCCC[C@H]2C[C@H]1C(=O)NC(C)(C)C,-3.51% (inactive)
11,C/C(=C(\CCOP(=O)(O)O)SC(=O)c1ccccc1)N(C=O)Cc1cnc(C)nc1N,26.4% [at 4.84 µM] (inactive)
12,Oc1ccc(C(O)CNCCCCCCNCC(O)c2ccc(O)c(O)c2)cc1O (stereo not drawn),8.52% (inactive)
13,Oc1cccc(O)c1,20.4% (inactive)
14,CC(=O)O[C@@]12CO[C@@H]1C[C@H](O)[C@@]1(C)C(=O)[C@H](O)C3=C(C)[C@@H](OC(=O)[C@H](O)[C@@H](NC(=O)OC(C)(C)C)c4ccccc4)C[C@@](O)([C@@H](OC(=O)c4ccccc4)[C@H]21)C3(C)C,4.94% (inactive)
15,CC1(C)Oc2ccc(C#N)cc2[C@@H](N2CCCC2=O)[C@@H]1O,13.6% (inactive)
16,O=C(O)c1ccccn1,11.8% (inactive)
17,Nc1ccc(S(=O)(=O)NC(=O)c2ccccc2)cc1,3.88% (inactive)
18,CC1=C(CC(=O)O)c2cc(F)ccc2/C1=C\c1ccc(S(C)=O)cc1 (stereo not drawn),13% (inactive)
19,CN1CCN(C2Cc3ccccc3Sc3ccc(Cl)cc32)CC1 (stereo not drawn),-5.1% (inactive)

row,Compound,"activity change, negative = cytotoxic"
1,CC(=O)c1ccc2c(c1)N(CCCN(C)C)c1ccccc1S2,-0.0721% (inactive)
2,C[C@H](NC(CCc1ccccc1)C(=O)O)C(=O)N1CCC[C@H]1C(=O)O (stereo partly drawn),11% (inactive)
3,O=C(O)[C@@H]1CSCN1,-6.65% (inactive)
4,CNCCC(Oc1ccc(C(F)(F)F)cc1)c1ccccc1 (stereo not drawn),0.418% (inactive)
5,Nc1ccc(S(=O)(=O)Nc2ccccc2)cc1,22.8% (inactive)
6,COCCOC(=O)C1=C(C)NC(C)=C(C(=O)OC/C=C/c2ccccc2)C1c1cccc([N+](=O)[O-])c1 (stereo not drawn),1.31% (inactive)
7,CN1[C@@H]2CC(OC(=O)[C@H](CO)c3ccccc3)C[C@H]1[C@@H]1O[C@@H]12 (stereo partly drawn),10.4% (inactive)
8,O=c1[nH]cnc2c1ncn2[C@@H]1O[C@H](CO)[C@@H](O)[C@H]1O,25.9% (inactive)
9,CCCCN(CCCC)CCCOC(=O)c1ccc(N)cc1,23.2% (inactive)
10,CCC(=O)Nc1ccc(O)cc1,13% (inactive)
11,CCOc1nc2cccc(C(=O)O)c2n1Cc1ccc(-c2ccccc2-c2nn[nH]n2)cc1,1.81% (inactive)
12,CC(O)COc1ccccc1 (stereo not drawn),19.1% (inactive)
13,CN(C)CCN(Cc1ccccc1)c1ccccn1,9.44% (inactive)
14,CCOC(CN1CCN(CC(C)C(=O)c2ccccc2)CC1)c1ccccc1 (stereo not drawn),24.8% [at 16.1 µM] (inactive)
15,CC1(C)S[C@@H]2[C@H](NC(=O)Cc3ccccc3)C(=O)N2[C@H]1C(=O)O (tested in a mixture with another compound),14.3% (inactive)
16,CN1CCC[C@@H]1Cc1c[nH]c2ccc(CCS(=O)(=O)c3ccccc3)cc12,20.5% (inactive)
17,CNCCCC1c2ccccc2C=Cc2ccccc21,15.6% (inactive)
18,C=CCn1c(=O)n([C@@H]2O[C@H](CO)[C@@H](O)[C@H]2O)c2nc(N)[nH]c(=O)c21,26.2% (inactive)
19,CN(C)CC[C@@H](c1ccc(Cl)cc1)c1ccccn1,18.4% (inactive)

# — PubChem BioAssay (NCATS)
